Data published in PubChem BioAssay (NCATS).
Inconclusive results are not listed. Active and inactive are the calls of the source. Unless noted, calls come from the whole dose curve; as a rule, active = well fitted curve in the direction sought with a large enough effect; inconclusive = small, poorly fitted or top-dose-only effect, or another doubt; inactive = no such curve, though single readings can be large; an effect the other way counts as inactive or inconclusive.

Key:
[1] = qHTS assay to identify small molecule inhibitors of chordoma cells - UCH-2 (AID 1259356); note: series mostly up to about 46 µM; % is set by controls: 0 for no effect and ±100 for the full control effect
[2] = P-glycoprotein substrates identified in KB-8-5-11 adenocarcinoma cell line, qHTS therapeutic library screen (AID 1346987); note: nearly all actives have a fitted effect of over 65% in size; note: potency is the fitted concentration of half-maximal effect
Procedure, shortened: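 KB-8-5-11: colchicine-selected sub-line of KB-3-1 over-expressing P-gp; assay medium lacked colchicine. 72 h drug exposure at 37 degree C, CellTiter-Glo.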

[3] = Natriuretic polypeptide receptor (hNpr1) antagonism - Pilot counterscreen GloSensor control cell line (AID 1347045; calls by dose curve; note: series mostly up to about 38 µM; % is set by controls: 0 for no effect and ±100 for the full control effect)
Procedure, shortened: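 HEK293 cells carrying the GloSensor cGMP sensor (GIP/pGS-40F) were loaded with 2% GloSensor reagent for 2 h, exposed to compounds for 30 min, and then stimulated with 50 uM sodium nitroprusside for 20 min at room temperature.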

[4] = target: Atrial natriuretic peptide receptor 1 (Homo sapiens) (UniProt P16066); experiment: Natriuretic polypeptide receptor (hNpr1) antagonism - Pilot screen (AID 1347049; calls by dose curve;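 note: agonist-evoked cGMP luminescence read 20 min after hNppA addition; series mostly up to about 58 µM; % is set by controls: 0 for no effect and ±100 for the full control effect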)
Procedure, shortened: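 HEK293 cells co-expressing hNpr1 and the GloSensor pGS-40F cGMP luciferase sensor were preloaded with 2% GloSensor reagent for 2 h. Compounds were added for 30 min at room temperature, then cells were stimulated with 0.1 nM hNppA for 20 min before luminescence readout.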

[5] = target: Atrial natriuretic peptide receptor 2 (Homo sapiens) (UniProt P20594); experiment: Natriuretic polypeptide receptor (hNpr2) antagonism - Pilot subtype selectivity assay (AID 1347050; calls by dose curve; note: % is set by controls: 0 for no effect and ±100 for the full control effect)
Procedure, shortened: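 cGMP-sensor HEK293/hNpr2 cells; 2% GloSensor reagent 2 h RT; compounds 30 min; baseline luminescence read; 1 nM hNppC agonist 20 min RT; final luminescence read by CCD camera. Antagonism = reduced post-agonist signal.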

[6] = NS1 protein of Zika virus - qHTS assay to identify small molecule inhibitors in human HEK 293 cells (AID 1347053);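 note: series mostly up to about 46 µM; plate controls were infected untreated cells for no effect and uninfected cells for full effect; nearly all actives have a fitted effect of over 55% in size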
Procedure, shortened: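 HEK 293 cells pretreated with compound for 1 h, then infected with ZIKV MR766 (MOI 0.5) for 24 h at 37 C. NS1 detected by TR-FRET with two anti-NS1 antibodies; normalized to uninfected (0%) and infected (100%) wells.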

[7] = target: T1, Tyrosine-protein phosphatase non-receptor type substrate 1 (Homo sapiens) + Leukocyte surface antigen CD47 (Homo sapiens) (UniProt P78324+Q08722); experiment: CD47-SIRPalpha protein protein interaction - LANCE assay qHTS validation (AID 1347057; active = well fitted curve in the direction sought with a large enough effect in the signal ratio, with a control signal flat, not every such curve was filed as active; the % refers to the signal ratio; note: series mostly up to about 38 µM; 0% is about no effect)
Procedure, shortened: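 First, His-tagged CD47 and Eu-labelled anti-His antibody met the compound for 30 min; next, site-specifically biotinylated SIRPalpha was added for 30 min; finally streptavidin-APC was added before reading the TR-FRET ratio.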

[8] = target: T1, Tyrosine-protein phosphatase non-receptor type substrate 1 (Homo sapiens) + Leukocyte surface antigen CD47 (Homo sapiens); experiment: CD47-SIRPalpha protein protein interaction - HTRF assay qHTS validation (AID 1347058; active = well fitted curve in the direction sought with a large enough effect in the signal ratio, not every such curve was filed as active; the % refers to the signal ratio; note: series mostly up to about 38 µM; 0% is about no effect)
Procedure, shortened: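 TR-FRET read (Ch1/Ch2 ratio) of soluble extracellular CD47 and Avi-biotinylated SIRPalpha domains in PBS pH 7.4 with 0.05% IGEPAL; 7-point compound titration. Sequential 30 min room-temperature steps; non-biotinylated SIRPalpha as control inhibitor.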

[9] = target: T1, Tyrosine-protein phosphatase non-receptor type substrate 1 (Homo sapiens) + Leukocyte surface antigen CD47 (Homo sapiens); experiment: CD47-SIRPalpha protein protein interaction - Alpha assay qHTS validation (AID 1347059)
Procedure, shortened: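 Soluble extracellular domains: Avi-tag biotinylated SIRPalpha (25 nM) preincubated 30 min RT with compound, then 6His-CD47 (12.5 nM) 30 min; Ni-NTA acceptor and streptavidin donor beads (10 ug/mL) 30 min, AlphaScreen read. PBS pH 7.4, 0.05% IGEPAL.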

[10] = target: Parathyroid hormone/parathyroid hormone-related peptide receptor (Homo sapiens) (UniProt Q03431); experiment: qHTS for PTHR1 Agonists: Optimization Screen against the NCGC LOPAC library (AID 1347079);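 note: GloSensor cAMP luminescence in HEK-293 GP2 cells expressing human PTHR1 with IBMX; 0% is about no effect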
Procedure, shortened: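 Compounds were tested across a qHTS titration. PTHR1-expressing GP2 cells report cAMP rises via GloSensor luminescence after 1 hr compound exposure at 37C with IBMX present.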

[11] = qHTS of pediatric cancer cell lines to identify multiple opportunities for drug repurposing: Primary screen for DAOY cells (AID 1347090);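 note: series mostly up to about 46 µM; plate controls were DMSO for no effect and bortezomib for full effect; nearly all actives have a fitted effect of over 55% in size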
Procedure, shortened: (§1)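 Eight- or eleven-point concentration series, 48 h treatment at 37 degrees C in growth media; readout CellTiter-Glo luminescence. Potency and efficacy were taken from the concentration-response curves.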

[12] = qHTS of pediatric cancer cell lines to identify multiple opportunities for drug repurposing: Primary screen for SJ-GBM2 cells (AID 1347091);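 note: plate controls were DMSO neutral control for no effect and bortezomib for full effect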
Procedure, shortened: as §1

[13] = qHTS of pediatric cancer cell lines to identify multiple opportunities for drug repurposing: Primary screen for A673 cells (AID 1347092); note: nearly all actives have a fitted effect of over 45% in size; note: potency is the fitted concentration of half-maximal effect
Procedure, shortened: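 Titration-based qHTS on A673 cells: MIPE compounds spanned 11 points (0.78 nM to 46 µM final), NPC compounds 8 points (0.59 nM to 46 µM final). Viability after 48 h was measured by ATP luminescence.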

[14] = qHTS of pediatric cancer cell lines to identify multiple opportunities for drug repurposing: Primary screen for SK-N-MC cells (AID 1347093); note: potency is the fitted concentration of half-maximal effect;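 for activity change, negative = cytotoxic: series mostly up to about 46 µM; plate controls were DMSO neutral control for no effect and bortezomib for full effect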
Procedure, shortened: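 Metabolically active cells were quantified by ATP-dependent luminescence (CellTiter-Glo, 15 min at room temperature) following 48 h treatment. Cells had been plated at 500-1,000 per well and settled for 5 h beforehand.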

[15] = qHTS of pediatric cancer cell lines to identify multiple opportunities for drug repurposing: Primary screen for BT-37 cells (AID 1347094);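 note: series mostly up to about 57 µM; plate controls were DMSO for no effect and bortezomib for full effect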
Procedure, shortened: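 Primary screen of approved and investigational compounds on cells in growth media at 37 degrees C, 5% CO2. MIPE set at 11-point and NPC set at 8-point dilutions; viability scored by ATP-based luminescence at 48 hours.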

[16] = qHTS of pediatric cancer cell lines to identify multiple opportunities for drug repurposing: Primary screen for TC32 cells (AID 1347089); note: % is set by controls: 0 for no effect and ±100 for the full control effect; nearly all actives have a fitted effect of over 60% in size
Procedure, shortened: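 A viability screen of TC32 cells was run over 48 h, with primary MIPE doses spanning 0.78 nM–46 µM and NPC doses 0.59 nM–46 µM. ATP luminescence (CellTiter-Glo) served as the read-out.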

[17] = P-glycoprotein substrates identified in KB-3-1 adenocarcinoma cell line, qHTS therapeutic library screen (AID 1346986); settings: outcome: dose series up to 44.5 µM; note: % is set by controls: 0 for no effect and ±100 for the full control effect; nearly all actives have a fitted effect of over 60% in size
Procedure, shortened: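 KB-3-1 parental cells and P-gp-overexpressing KB-8-5-11 (colchicine omitted during assay) plated at 500 cells/well, dosed in dose-response, incubated 72 h at 37 degree C. CellTiter-Glo luminescence read; KB-8-5-11 also tested with tariquidar.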

Sequence of Atrial natriuretic peptide receptor 1 (Homo sapiens) (P16066 whole entry, looked up): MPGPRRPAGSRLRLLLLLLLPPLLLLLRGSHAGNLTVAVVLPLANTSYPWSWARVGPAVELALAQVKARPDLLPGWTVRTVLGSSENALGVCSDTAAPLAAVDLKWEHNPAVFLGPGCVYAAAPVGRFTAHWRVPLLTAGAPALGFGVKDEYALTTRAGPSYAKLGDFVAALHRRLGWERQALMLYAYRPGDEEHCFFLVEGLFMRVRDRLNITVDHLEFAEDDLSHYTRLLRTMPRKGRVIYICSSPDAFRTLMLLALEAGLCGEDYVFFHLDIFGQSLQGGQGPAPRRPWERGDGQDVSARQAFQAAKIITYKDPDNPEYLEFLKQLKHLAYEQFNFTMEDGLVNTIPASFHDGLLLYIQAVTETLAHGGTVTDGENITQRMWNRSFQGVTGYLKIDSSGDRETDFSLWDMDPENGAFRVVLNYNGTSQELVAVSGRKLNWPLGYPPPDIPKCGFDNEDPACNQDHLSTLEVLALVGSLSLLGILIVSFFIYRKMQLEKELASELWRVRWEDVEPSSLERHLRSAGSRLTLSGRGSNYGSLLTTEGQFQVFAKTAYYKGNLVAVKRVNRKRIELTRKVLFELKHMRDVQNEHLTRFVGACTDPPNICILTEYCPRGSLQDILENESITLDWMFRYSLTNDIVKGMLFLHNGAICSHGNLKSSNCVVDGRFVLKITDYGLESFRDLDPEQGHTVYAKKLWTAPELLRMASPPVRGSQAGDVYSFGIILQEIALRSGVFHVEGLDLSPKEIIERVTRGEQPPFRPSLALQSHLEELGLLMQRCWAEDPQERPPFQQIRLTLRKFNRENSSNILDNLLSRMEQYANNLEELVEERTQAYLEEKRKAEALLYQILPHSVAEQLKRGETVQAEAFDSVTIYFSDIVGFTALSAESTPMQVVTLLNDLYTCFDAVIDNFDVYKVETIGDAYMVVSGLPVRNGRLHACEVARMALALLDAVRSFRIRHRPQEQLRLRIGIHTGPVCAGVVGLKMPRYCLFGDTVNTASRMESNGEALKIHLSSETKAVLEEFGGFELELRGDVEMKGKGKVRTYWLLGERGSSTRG
Sequence of Parathyroid hormone/parathyroid hormone-related peptide receptor (Homo sapiens) (Q03431 whole entry, looked up): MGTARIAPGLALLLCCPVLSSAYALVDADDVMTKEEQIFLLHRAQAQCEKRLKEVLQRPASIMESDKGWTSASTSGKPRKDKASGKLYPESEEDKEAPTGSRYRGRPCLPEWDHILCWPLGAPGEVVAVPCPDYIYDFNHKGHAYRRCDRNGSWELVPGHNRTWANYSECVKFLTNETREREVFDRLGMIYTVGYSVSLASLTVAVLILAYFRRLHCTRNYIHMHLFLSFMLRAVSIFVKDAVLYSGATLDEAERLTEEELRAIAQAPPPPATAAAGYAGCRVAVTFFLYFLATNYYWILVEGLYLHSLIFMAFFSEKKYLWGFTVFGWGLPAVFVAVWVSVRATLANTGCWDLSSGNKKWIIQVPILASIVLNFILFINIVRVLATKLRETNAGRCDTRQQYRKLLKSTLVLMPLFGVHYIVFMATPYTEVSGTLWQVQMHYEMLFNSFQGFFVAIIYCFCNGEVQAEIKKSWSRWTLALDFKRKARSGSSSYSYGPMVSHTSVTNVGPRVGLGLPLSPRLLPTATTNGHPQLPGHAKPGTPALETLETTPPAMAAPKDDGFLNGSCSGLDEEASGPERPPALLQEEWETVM
T1 sequence (P78324 whole entry, looked up): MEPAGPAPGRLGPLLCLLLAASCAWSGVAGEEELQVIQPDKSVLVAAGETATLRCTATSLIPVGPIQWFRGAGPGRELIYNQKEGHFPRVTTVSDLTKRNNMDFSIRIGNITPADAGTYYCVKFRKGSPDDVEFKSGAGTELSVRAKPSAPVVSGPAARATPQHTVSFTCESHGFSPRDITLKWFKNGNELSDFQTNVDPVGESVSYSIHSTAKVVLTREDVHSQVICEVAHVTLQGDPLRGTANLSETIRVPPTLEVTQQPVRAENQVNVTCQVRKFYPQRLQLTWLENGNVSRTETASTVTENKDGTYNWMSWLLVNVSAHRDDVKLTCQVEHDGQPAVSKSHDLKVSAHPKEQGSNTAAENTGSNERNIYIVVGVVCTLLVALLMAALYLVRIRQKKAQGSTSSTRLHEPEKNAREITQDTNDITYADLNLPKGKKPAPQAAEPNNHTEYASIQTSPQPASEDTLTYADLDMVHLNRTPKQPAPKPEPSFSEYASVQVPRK
T1 sequence (Q08722 whole entry, looked up): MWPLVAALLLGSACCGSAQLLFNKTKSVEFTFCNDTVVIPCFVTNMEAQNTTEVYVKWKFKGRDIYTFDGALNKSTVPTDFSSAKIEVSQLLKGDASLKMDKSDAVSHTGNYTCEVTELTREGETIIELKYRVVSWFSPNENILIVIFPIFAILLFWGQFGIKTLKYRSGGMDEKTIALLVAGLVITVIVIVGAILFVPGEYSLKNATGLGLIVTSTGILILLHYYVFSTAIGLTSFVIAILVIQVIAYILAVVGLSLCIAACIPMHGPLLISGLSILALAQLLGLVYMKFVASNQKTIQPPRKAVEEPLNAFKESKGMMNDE
Sequence of Atrial natriuretic peptide receptor 2 (Homo sapiens) (P20594 whole entry, looked up): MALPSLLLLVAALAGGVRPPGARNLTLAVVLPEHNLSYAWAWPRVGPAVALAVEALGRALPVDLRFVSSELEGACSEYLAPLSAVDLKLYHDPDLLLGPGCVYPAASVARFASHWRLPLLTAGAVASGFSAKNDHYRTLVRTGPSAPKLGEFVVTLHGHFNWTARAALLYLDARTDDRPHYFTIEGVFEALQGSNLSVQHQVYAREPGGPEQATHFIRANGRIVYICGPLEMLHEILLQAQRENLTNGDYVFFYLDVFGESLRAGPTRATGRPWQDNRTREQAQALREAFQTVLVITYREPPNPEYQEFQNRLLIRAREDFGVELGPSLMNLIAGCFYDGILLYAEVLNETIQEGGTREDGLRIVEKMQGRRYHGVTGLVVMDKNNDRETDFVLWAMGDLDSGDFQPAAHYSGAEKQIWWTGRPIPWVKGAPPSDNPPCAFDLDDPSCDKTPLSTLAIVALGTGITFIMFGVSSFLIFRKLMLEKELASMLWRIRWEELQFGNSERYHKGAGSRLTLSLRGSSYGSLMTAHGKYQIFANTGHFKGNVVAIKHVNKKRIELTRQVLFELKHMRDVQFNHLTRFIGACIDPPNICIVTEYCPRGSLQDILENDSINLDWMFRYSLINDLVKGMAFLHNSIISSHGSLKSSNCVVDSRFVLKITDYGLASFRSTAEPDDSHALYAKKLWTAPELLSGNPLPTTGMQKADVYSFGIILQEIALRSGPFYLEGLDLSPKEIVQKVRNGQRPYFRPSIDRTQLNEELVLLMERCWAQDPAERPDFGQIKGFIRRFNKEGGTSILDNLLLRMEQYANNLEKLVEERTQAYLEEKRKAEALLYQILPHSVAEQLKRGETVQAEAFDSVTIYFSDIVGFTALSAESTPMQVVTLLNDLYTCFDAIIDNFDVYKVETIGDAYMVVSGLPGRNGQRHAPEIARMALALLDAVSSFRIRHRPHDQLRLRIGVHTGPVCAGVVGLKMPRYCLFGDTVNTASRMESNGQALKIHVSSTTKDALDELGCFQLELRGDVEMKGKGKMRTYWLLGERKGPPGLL

CC(=O)Nc1nnc(S(N)(=O)=O)s1
inactive: Potency [1] | Potency [2] | Potency [3] | Potency [4] | Potency [5] | outcome [6] | outcome [7] | outcome [8] | Potency [9] | outcome [10] | Potency [11] | Potency [12] | Potency [13] | Potency [14] | Potency [15]

CCCNC(C)C(=O)Nc1ccccc1C (centres undefined)
inactive: Potency [1] | Potency [2] | Potency [3] | Potency [4] | Potency [5] | outcome [6] | outcome [7] | outcome [8] | Potency [9] | outcome [10] | Potency [16] | Potency [11] | Potency [12] | Potency [13] | Potency [14] | Potency [15]

O=C(O)CN(CCOCCOCCN(CC(=O)O)CC(=O)O)CC(=O)O
inactive: Potency [1] | Potency [2] | Potency [3] | Potency [4] | Potency [5] | outcome [6] | outcome [7] | outcome [8] | Potency [9] | outcome [10] | activity change, negative = cytotoxic [16] 12.3% [at 0.594 µM] | activity change, negative = cytotoxic [11] 12.8% [at 0.597 µM] | activity change, negative = cytotoxic [12] 26.6% [at 0.597 µM] | activity change, negative = cytotoxic [13] 8.27% [at 0.597 µM] | activity change, negative = cytotoxic [14] 0.435% [at 0.597 µM] | activity change, negative = cytotoxic [15] 13% [at 0.745 µM]

CC(N=C(NC#N)Nc1ccncc1)C(C)(C)C (centres undefined)
inactive: Potency [1] | Potency [2] | Potency [3] | Potency [4] | Potency [5] | outcome [6] | outcome [7] | outcome [8] | Potency [9] | outcome [10] | Potency [16] | Potency [11] | Potency [12] | Potency [13] | Potency [14] | Potency [15]

CCCOc1ccccc1-c1nc2n[nH]nc2c(=O)[nH]1
inactive: Potency [1] | Potency [2] | Potency [3] | Potency [4] | Potency [5] | outcome [6] | outcome [7] | outcome [8] | Potency [9] | outcome [10] | Potency [16] | Potency [11] | Potency [12] | Potency [13] | Potency [14] | Potency [15]

NCCCNCCSP(=O)(O)O
inactive: Potency [1] | Potency [2] | Potency [3] | Potency [4] | Potency [5] | outcome [6] | outcome [7] | outcome [8] | Potency [9] | outcome [10] | activity change, negative = cytotoxic [16] 10.8% [at 9.17 µM] | activity change, negative = cytotoxic [11] 0.0744% [at 9.22 µM] | activity change, negative = cytotoxic [12] 14.1% [at 9.22 µM] | activity change, negative = cytotoxic [13] 5.74% [at 9.22 µM] | activity change, negative = cytotoxic [14] -14.6% [at 9.22 µM] | activity change, negative = cytotoxic [15] 7.29% [at 11.5 µM]

CCCN(CCC)C(=O)C(CCC(=O)O)NC(=O)c1ccccc1 (centres undefined)
inactive: Potency [1] | Potency [2] | Potency [3] | Potency [4] | Potency [5] | outcome [6] | outcome [7] | outcome [8] | Potency [9] | outcome [10] | Potency [11] | Potency [12] | Potency [13] | Potency [14] | Potency [15]

Cc1cc(C)c(/C=C2\C(=O)Nc3ccccc32)[nH]1
inactive: Potency [1] | outcome [17] | Potency [3] | Potency [4] | Potency [5] | outcome [6] | outcome [7] | Potency [9] | outcome [10] | Potency [16] | Potency [11] | Potency [12] | Potency [13] | Potency [15]
active: Potency [14] 18.8 µM

CN(C)CCOC(=O)COc1ccc(Cl)cc1
inactive: Potency [1] | Potency [2] | Potency [3] | Potency [4] | Potency [5] | outcome [6] | outcome [7] | outcome [8] | Potency [9] | outcome [10] | Potency [16] | Potency [11] | Potency [12] | Potency [13] | Potency [14] | Potency [15]

CNC1(C)C2CCC(C2)C1(C)C (centres undefined)
inactive: Potency [1] | Potency [2] | Potency [3] | Potency [4] | Potency [5] | outcome [6] | outcome [7] | outcome [8] | Potency [9] | outcome [10] | Potency [16] | Potency [11] | Potency [12] | Potency [13] | Potency [14] | Potency [15]

COc1ccc([C@@H]2Sc3ccccc3N(CCN(C)C)C(=O)[C@@H]2OC(C)=O)cc1
inactive: Potency [1] | Potency [3] | Potency [4] | Potency [5] | outcome [6] | outcome [7] | outcome [8] | Potency [9] | outcome [10] | Potency [11] | Potency [12] | Potency [13] | Potency [14] | Potency [15]
active: Potency [2] 20.6 µM

CNCCC(Oc1ccccc1OC)c1ccccc1 (centres undefined)
inactive: Potency [1] | Potency [2] | Potency [3] | Potency [4] | Potency [5] | outcome [6] | outcome [7] | outcome [8] | Potency [9] | outcome [10] | Potency [16] | Potency [11] | Potency [12] | Potency [13] | Potency [14] | Potency [15]

Nc1c2c(nc3ccccc13)CCCC2O (centres undefined)
inactive: Potency [1] | Potency [2] | Potency [3] | Potency [4] | Potency [5] | outcome [6] | outcome [7] | outcome [8] | Potency [9] | outcome [10] | Potency [16] | Potency [11] | Potency [12] | Potency [13] | Potency [14] | Potency [15]

CCc1c(C)[nH]c2c1C(=O)C(CN1CCOCC1)CC2 (centres undefined)
inactive: Potency [1] | Potency [2] | Potency [3] | Potency [4] | Potency [5] | outcome [6] | outcome [7] | outcome [8] | Potency [9] | outcome [10] | Potency [16] | Potency [11] | Potency [12] | Potency [13] | Potency [14] | Potency [15]

CCCCCCCC/C=C\CCCCCCCC(=O)NCc1ccc(O)c(OC)c1
active: Potency [13] 2.66 µM
inactive: Potency [1] | Potency [2] | Potency [3] | Potency [4] | Potency [5] | outcome [6] | outcome [7] | outcome [8] | Potency [9] | outcome [10] | Potency [16] | Potency [11] | Potency [15]
